Test results reported in PubChem BioAssay AID588689 (Southern Research Specialized Biocontainment Screening …, 2011).
The whole screen tested about 340,000 compounds, of which about 1,000 (0.29%) were called active. Cut-off read from the data, not from the text of the source: inconclusive = inhibition above about 29% without an active follow-up result; inactive = below that. The list is a sample of the results. Measured potencies and affinities stand elsewhere.

Biological target: Genome polyprotein (Dengue virus type 2 (strain 16681-PDK53)) (UniProt P29991)
Test: Dengue-2 NS5 methyltransferase inhibitors, primary screen, biochemical, confirmation dose response (AID 588689)
Settings: Dengue-2 NS5 methyltransferase capping enzyme assay, at 25 µM, stronger effect = higher value
[1] = measured here: pilot screen replicate inhibition

SMILES | inhibition | inhibition [1]
COc1ccc(N2C(=O)C(Cl)=C(Nc3ccccc3OC)C2=O)cc1 | 1.45% (inactive) | 
CCOc1ccc(N2C(=O)C(Cl)=C(Nc3ccccc3O)C2=O)cc1 | 31% (inactive) | 
Cc1cccc(/C=N/n2c(C)cc(C)c(C#N)c2=O)c1 | -3.26% (inactive) | 
O=C(O)c1cccc(-n2cccc2C=C2C(=O)c3ccccc3C2=O)c1 | 12.5% (inactive) | 
O=C1NC(=S)N/C1=C/c1cccn1-c1ccc([N+](=O)[O-])cc1 | 0% (inactive) | 
O=C1C(=Cc2cccn2-c2ccccc2)C(=O)c2ccccc21 | 5.2% (inactive) | 
O=Cc1cccn1-c1ccc(O)cc1 | -5.89% (inactive) | 
CCC(OC(=O)CNS(=O)(=O)c1ccccc1)C(=O)c1ccccc1 (stereo not drawn) | 5.35% (inactive) | 
COc1ccc2c(c1OC)C(=O)N1C(C(=O)O)Cc3c([nH]c4ccccc34)C21 (stereo not drawn) | -3.23% (inactive) | 
CCOc1cc(NC(=S)NCCCN2CCOCC2)c(OCC)cc1NC(=O)c1cccc(C)c1 | 3.64% (inactive) | 
O=S(=O)(CCSc1ccc(C(F)(F)F)cn1)c1ccccc1 | -9.27% (inactive) | 
O=C(NCc1ccco1)c1ccc(CS(=O)Cc2cccc(Cl)c2)o1 (stereo not drawn) | 2.71% (inactive) | 
NNc1nc(-c2ccccc2)c2cc(Cl)ccc2n1 | 4.62% (inactive) | 
COCCN(CC(=O)Nc1cccc(C)c1C)C(=O)C1(c2ccc(Cl)cc2)CCC1 | -0.37% (inactive) | 
Cc1ccc(C2C3=C(CCCC3=O)Nc3[nH]c(=S)[nH]c(=O)c32)cc1 (stereo not drawn) | -5.01% (inactive) | -6.68%
O=C1CCCC2=C1C(c1ccc(Br)cc1)c1c([nH]c(=S)[nH]c1=O)N2 (stereo not drawn) | 15.2% (inactive) | 
O=c1cc(CCc2ccccc2)oc2cccc(O)c12 | -3.62% (inactive) | 
CC(C)(C)C(=O)CN1C(=O)NC2(CCc3ccccc32)C1=O (stereo not drawn) | -0.65% (inactive) | 
COc1cccc(-c2nc(CS(=O)(=O)CC(=O)N3CCc4ccccc4C3)c(C)o2)c1 | 6.54% (inactive) | 
CNc1ccccc1C(=O)OC | 2.17% (inactive) | 

SMILES | inhibition | inhibition [1]
CC1(C)CC(=O)C(N=Nc2ccc(OC(F)F)cc2)=C(O)C1 | 10.8% (inactive) | 
CC1(C)CC(=O)C(C(C#Cc2ccccc2)C2=C(O)CC(C)(C)CC2=O)=C(O)C1 | -2.82% (inactive) | 
CC1(C)CC(=O)C(C(C2=C(O)CC(C)(C)CC2=O)c2cccc(O)c2)C(=O)C1 (stereo not drawn) | 0.68% (inactive) | -19.3%
CC1(C)CC(=O)C(C(C2=C(O)CC(C)(C)CC2=O)c2ccco2)C(=O)C1 (stereo not drawn) | -52.5% (inactive) | 
CC1(C)CC(=O)C(C(c2ccncc2)C2C(=O)CC(C)(C)CC2=O)C(=O)C1 | 5.41% (inactive) | 
CC1(C)CC(=O)C(Br)=C(O)C1 | -10.3% (inactive) | 
COc1cccc(C(C2=C(O)CC(C)(C)CC2=O)C2C(=O)CC(C)(C)CC2=O)c1 (stereo not drawn) | -1.95% (inactive) | 
CC1(C)CC(=O)C(C(c2ccco2)C2C(=O)CC(C)(C)CC2=O)C(=O)C1 | 37.4% (inactive) | 17.1%
O=C(O)c1cnc(-c2ccccc2)nc1Sc1ccc(Cl)cc1Cl | 4.03% (inactive) | 
Cc1cccc(C2=NN(c3ccccc3)[C@@H](C(=O)N3CCOC3=O)[C@@H]2C)c1 | -1.32% (inactive) | 4.88%
CCOC(=O)c1cc(=O)nc(N)s1 | -4.03% (inactive) | 
O=C(COc1ccc([N+](=O)[O-])cc1)NCC(c1cccs1)N1CCOCC1 (stereo not drawn) | 4.32% (inactive) | 
CC(C)(C)OC(=O)N1CCC(CC2CC(c3ccccc3)=NO2)(C(=O)O)CC1 (stereo not drawn) | -3.93% (inactive) | 
O=S(=O)(Nc1ccccc1N1CCCCC1)c1ccccc1 | 1.3% (inactive) | 
S=C(Nc1ccc(Br)cc1Cl)N1CCCC1 | -2.6% (inactive) | 
COc1ccc(C2=CC(=O)C[C@H](c3ccc(OC)c(OC)c3)C2)cn1 | -0.4% (inactive) | 
O=C(O)CN1CCN(Cc2cccc(Cl)c2)C1=O | -1.31% (inactive) | 
CCCC(C1=C(O)CC(C)(C)CC1=O)C1C(=O)CC(C)(C)CC1=O (stereo not drawn) | -11.2% (inactive) | 
CC1(C)CC(=O)C(CC2=C(O)CC(C)(C)CC2=O)C(=O)C1 | -33.8% (inactive) | 
CC(C)c1cc(C(=O)NCc2cccnc2)no1 | 1.6% (inactive) | 

SMILES | inhibition | inhibition [1]
O=C(NNc1ccccc1[N+](=O)[O-])Nc1ccccc1 | -1.39% (inactive) | 
CC1CCc2c(sc3ncnc(SCC(=O)Nc4ccc(C(=O)O)cc4)c23)C1 (stereo not drawn) | -4.98% (inactive) | 
COc1cc(NC(=O)CSc2ncnc3sc4c(c23)CCCC4)c(C(=O)O)cc1OC | -3.33% (inactive) | 
COCCNC(=O)C(=O)c1c(-c2ccccc2)[nH]c2ccccc12 | 1.52% (inactive) | 
O=C(Nc1ccc(S(=O)(=O)N2CCOCC2)cc1)c1ccc2c(c1)S(=O)(=O)c1ccccc1C2=O | -4.52% (inactive) | 
O=C(Nc1cc(S(=O)(=O)N2CCOCC2)ccc1N1CCCC1)c1ccc2c(c1)S(=O)(=O)c1ccccc1C2=O | -7.41% (inactive) | 
COCc1nc(-c2cc(Br)ccc2OC)no1 | -4.06% (inactive) | 
CCn1c(O)c(C=Nc2ccccc2)oc1=S | -8.34% (inactive) | 
Cc1nc2ccc(NC(=O)c3ccc([N+](=O)[O-])cc3[N+](=O)[O-])cc2s1 | -5.18% (inactive) | 
Cc1nc2ccc(NC(=O)c3ccc(Cl)c([N+](=O)[O-])c3)cc2s1 | -4.44% (inactive) | 
COc1cccc(NC(=S)N2CCC(c3ccc(C)cc3)C2)c1 (stereo not drawn) | -1.96% (inactive) | 
COc1ccc(CCNC(=O)c2nnn(CC(=O)Nc3c(C)cc(C)cc3C)c2N)cc1OC | -7.1% (inactive) | 
COc1cc(NC(=O)c2ccc(COCC(F)(F)F)o2)cc(OC)c1OC | 0% (inactive) | 
COc1cc(C(C2C(=O)CC(C)(C)CC2=O)C2C(=O)CC(C)(C)CC2=O)ccc1OC(C)=O | -2.35% (inactive) | 
COc1ccc(N2C(=O)CC(C)(C)CC2=O)cc1OC | 0% (inactive) | 
COc1ccc(NC(=O)c2ccc(COCC(F)(F)F)cc2)cc1OC | -2.91% (inactive) | 
CC1(C)CC(=O)C(C(c2ccccc2F)C2C(=O)CC(C)(C)CC2=O)C(=O)C1 | 22.6% (inactive) | 
CCOc1ccc(CC(=O)C2C(=O)CC(C)(C)CC2=O)cc1OCC | -13.1% (inactive) | 
COc1cc(C(O)C(=O)O)ccc1O (stereo not drawn) | -7.33% (inactive) | 
